In all, about 5,500 compounds went through this assay and about 2,000 (36%) were called active. About 18% were inconclusive and are not listed. Rule as the data show it: active = normalized growth mostly below about 0.91 (no sharp cut-off); inconclusive = no clear call, values can overlap the other calls; inactive = mostly above about 0.92. The list shows a part of the results.
Assay: chemical genetic growth profiling, strain panel (AID 1159580);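 also: tested at 20 µM; growth read once vehicle control cultures reached saturation at 30 °C; 1 = growth at the plate median or of vehicle wells; lower values mean less growth of the strain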
Conditions: S. cerevisiae deletion strains, growth OD
[1] = locus YDL101C, strain DUN1, stronger effect = lower value
[2] = locus YHR030C, strain SLT2, stronger effect = lower value

Measured: normalized growth

Cc1ccc(Cl)cc1NC(=S)NCCO
inactive: locus YAL013W, strain DEP1, stronger effect = lower value 1.01 | locus YBR229C, strain ROT2, stronger effect = lower value 1.01 | [1] 1.01 | locus YDL134C, strain PPH21, stronger effect = lower value 0.996 | locus YDR150W, strain NUM1, stronger effect = lower value 1 | locus YEL061C, strain CIN8, stronger effect = lower value 1.02 | locus YGR078C, strain PAC10, stronger effect = lower value 1.02 | locus YGR229C, strain SMI1, stronger effect = lower value 0.999 | [2] 1.02 | locus YHR087W, strain rtc3, stronger effect = lower value 1.01 | locus YJL187C, strain SWE1, stronger effect = lower value 1.01 | locus YJR043C, strain POL32, stronger effect = lower value 0.993 | locus YJR075W, strain HOC1, stronger effect = lower value 0.992 | locus YKL190W, strain CNB1, stronger effect = lower value 1 | locus YLR039C, strain RIC1, stronger effect = lower value 1.02 | locus YLR058C, strain SHM2 (second series), stronger effect = lower value 1.01 | locus YLR085C, strain ARP6, stronger effect = lower value 1 | locus YLR262C, strain YPT6, stronger effect = lower value 1.01 | locus YML094W, strain GIM5, stronger effect = lower value 1.05 | locus YMR219W, strain ESC1, stronger effect = lower value 1 | locus YMR263W, strain SAP30, stronger effect = lower value 0.989 | locus YMR307W, strain GAS1, stronger effect = lower value 0.95 | locus YNL128W, strain TEP1, stronger effect = lower value 1.02 | locus YNL153C, strain GIM3, stronger effect = lower value 1.01 | locus YNL298W, strain CLA4 (second series), stronger effect = lower value 1.03 | locus YNL322C, strain KRE1, stronger effect = lower value 1 | locus YNR030W, strain Alg12, stronger effect = lower value 0.96 | locus YOL006C, strain TOP1, stronger effect = lower value 1.03 | locus YPL055C, strain LGE1, stronger effect = lower value 1.02 | locus YPL241C, strain CIN2, stronger effect = lower value 1 | locus YPR135W, strain CTF4, stronger effect = lower value 1.11

O=C(CO/N=C\c1ccc(Cl)cc1Cl)NNC(=S)Nc1cc(Cl)ccc1Cl
inactive: locus YAR019C, strain CDC15, stronger effect = lower value 1 | locus YBL105C, strain PKC1, stronger effect = lower value 0.992 | locus YBR135W, strain CKS1, stronger effect = lower value 1 | locus YBR136W, strain MEC1, stronger effect = lower value 1.01 | locus YBR160W, strain CDC28, stronger effect = lower value 1 | locus YDL017W, strain CDC7, stronger effect = lower value 1 | locus YDL028C, strain MPS1, stronger effect = lower value 1 | [1] 0.978 | locus YDL108W, strain KIN28, stronger effect = lower value 1.01 | locus YDL132W, strain cdc53, stronger effect = lower value 1 | locus YDL214C, strain PRR2, stronger effect = lower value 0.999 | locus YDR052C, strain DBF4, stronger effect = lower value 1 | locus YDR054C, strain cdc34, stronger effect = lower value 0.994 | locus YDR226W, strain ADK1, stronger effect = lower value 0.994 | locus YDR477W, strain SNF1, stronger effect = lower value 0.983 | locus YER123W, strain YCK3, stronger effect = lower value 0.996 | locus YER133W, strain GLC7, stronger effect = lower value 0.983 | locus YFL009W, strain cdc4, stronger effect = lower value 0.996 | locus YFL029C, strain CAK1, stronger effect = lower value 1.01 | locus YFR003C, strain YPI1, stronger effect = lower value 0.997 | locus YFR019W, strain FAB1, stronger effect = lower value 1 | locus YFR028C, strain CDC14, stronger effect = lower value 0.994 | locus YGR040W, strain KSS1, stronger effect = lower value 0.984 | locus YGR052W, strain FMP48, stronger effect = lower value 1.02 | locus YGR092W, strain DBF2, stronger effect = lower value 0.961 | [2] 1.01 | locus YHR079C, strain IRE1, stronger effect = lower value 0.966 | locus YHR082C, strain KSP1, stronger effect = lower value 1.14 | locus YHR205W, strain SCH9, stronger effect = lower value 0.98 | locus YIL147C, strain SLN1, stronger effect = lower value 1 | locus YJL095W, strain BCK1, stronger effect = lower value 0.928 | locus YJL128C, strain PBS2, stronger effect = lower value 0.992 | locus YJL157C, strain FAR1, stronger effect = lower value 0.989 | locus YJR016C, strain ILV3, stronger effect = lower value 1 | locus YJR066W, strain TOR1 (second series), stronger effect = lower value 0.948 | locus YJR066W, strain TOR1, stronger effect = lower value 1.15 | locus YKL048C, strain ELM1, stronger effect = lower value 1 | locus YKL067W, strain YNK1, stronger effect = lower value 1.03 | locus YKL101W, strain HSL1, stronger effect = lower value 1 | locus YKL193C, strain SDS22, stronger effect = lower value 1 | locus YKL203C, strain TOR2, stronger effect = lower value 1.06 | locus YLR113W, strain HOG1, stronger effect = lower value 1.01 | locus YLR133W, strain CKI1, stronger effect = lower value 1.02 | locus YLR403W, strain SFP1, stronger effect = lower value 0.97 | locus YML070W, strain DAK1, stronger effect = lower value 0.995 | locus YMR001C, strain CDC5, stronger effect = lower value 1 | locus YMR205C, strain PFK2 (second series), stronger effect = lower value 1.01 | locus YMR277W, strain FCP1, stronger effect = lower value 1 | locus YNL006W, strain LST8, stronger effect = lower value 0.99 | locus YNL020C, strain ARK1, stronger effect = lower value 1.01 | locus YNL161W, strain CBK1, stronger effect = lower value 0.996 | locus YNL183C, strain NPR1, stronger effect = lower value 1.09 | locus YNL207W, strain RIO2, stronger effect = lower value 1.01 | locus YNL222W, strain SSU72, stronger effect = lower value 0.993 | locus YNL307C, strain MCK1 (second series), stronger effect = lower value 0.999 | locus YOL078W, strain AVO1, stronger effect = lower value 1 | locus YOL136C, strain PFK27, stronger effect = lower value 1.01 | locus YOR061W, strain CKA2, stronger effect = lower value 1.02 | locus YOR119C, strain RIO1, stronger effect = lower value 1.05 | locus YOR231W, strain MKK1, stronger effect = lower value 1.05 | locus YOR329C, strain SCD5, stronger effect = lower value 1.01 | locus YPL031C, strain PHO85, stronger effect = lower value 0.995 | locus YPL153C, strain RAD53, stronger effect = lower value 0.99 | locus YPL204W, strain HRR25, stronger effect = lower value 0.991 | locus YPL209C, strain IPL1, stronger effect = lower value 1 | locus YPL256C, strain CLN2, stronger effect = lower value 1.02 | locus YPR025C, strain CCL1, stronger effect = lower value 0.997 | locus YPR106W, strain ISR1, stronger effect = lower value 0.992 | locus YPR111W, strain DBF20, stronger effect = lower value 0.997 | strain NNK1, stronger effect = lower value 0.997 | strain TSCII, stronger effect = lower value 0.997
